Activity calls are given as the source filed them. Unless noted, the rule behind the calls is not given here.
How the values were obtained:
[1] = HepG2 liver cancer cell viability effects, profiling panel, resazurin fluorescence, 24 h, PK04 Diversity Set (AID 1172); conditions: higher = more signal
[2] = basal S. cerevisiae growth modulation, no modifier, primary screen, OD600, strain BY4716, 24 h, basal condition (AID 1173); conditions: OD600, 24 h, higher = more signal, called active from +8 up or from −8 down
[3] = MM1S myeloma cell viability, profiling panel, resazurin fluorescence, basal, 24 h, PK04 Diversity Set (AID 1174); conditions: higher = more signal, called active from +8 up or from −8 down;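 note: MM1S multiple myeloma cell line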
[4] = biological target: Dihydroorotate dehydrogenase (quinone), mitochondrial (Plasmodium falciparum (isolate 3D7)) (UniProt Q08210); test: PfDHODH enzyme inhibitors, primary screen, biochemical, C-terminal His tag, absorbance 600 nm (AID 1175); conditions: DCIP absorbance 600 nm, higher = more signal, called active from +8 up or from −8 down;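 note: recombinant parasite enzyme with a five histidine tag at its C terminus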
[5] = P. aeruginosa biofilm formation inhibitors, primary screen, strain PAO1, LB-PBS medium, absorbance 600 nm (AID 1176); conditions: P. aeruginosa PAO1 growth/biofilm, A600, 12 h; higher = more signal
[6] = S. cerevisiae RM11-1a growth modifiers, primary screen, strain RM11-1a, OD600, basal, 24 h (AID 1177); conditions: OD600, 24 h, higher = more signal, called active from +8 up or from −8 down;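 note: cultures grown under basal conditions with no added stressor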
[7] = E. coli acrAB mutant growth effects, primary screen, E. coli filamentation inducers, strain DRC39, OD650, 24 h (AID 1178); conditions: higher = more signal, called active from +8 up or from −8 down;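 note: growth measured as culture turbidity by optical density at 650 nm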
[8] = E. coli acrAB mutant growth effects, primary screen, E. coli filamentation inducers, strain DRC39, OD650, 48 h (AID 1179);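 note: screen aims at cell division blockers that make cells filament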; conditions: E. coli DRC39 delta-acrAB growth, higher = more signal, called active from +8 up or from −8 down
[9] = RPMI8226 myeloma cell viability, profiling panel, resazurin fluorescence, basal, 24 h, PK04 Diversity Set (AID 1180); conditions: higher = more signal;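 note: RPMI8826 multiple myeloma cell line at 5000 cells per well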
[10] = biological target: E3 ubiquitin-protein ligase XIAP (Homo sapiens) (UniProt P98170); test: XIAP binders, primary screen, biophysical, small-molecule microarray, fluorescence 635 nm (AID 1181); conditions: small-molecule microarray binding, higher = more signal;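 note: score merges 667 nm emission and signal to noise over triplicate slides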
[11] = test system: XIP peptide (Xip251-270) binding; test: small-molecule binders of XIP peptide, primary screen, biochemical, small-molecule microarray, fluorescence 635/667 nm, 0.1 µg/mL protein (AID 1182); conditions: fluorescent protein binding, 635 nm, higher = more signal, called active from +8 up or from −8 down
[12] = test system: XIP peptide (Xip251-270); test: small-molecule binders of XIP peptide, primary screen, biochemical, small-molecule microarray, fluorescence 635/667 nm, 0.5 µg/mL protein (AID 1183); conditions: small-molecule microarray binding, fluorescence 635 nm; higher = more signal
[13] = Plasmodium falciparum growth inhibition, primary screen, strain 3D7, DAPI fluorescence, 100 nL (AID 1184);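 note: parasites grown inside human red blood cells in medium with human serum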; conditions: P. falciparum 3D7 growth, 3 d, higher = more signal
[14] = biological target: Homeobox protein Hox-A13 (Mus musculus) (UniProt Q62424); test: inhibitors of HoxA13-DNA binding, primary screen, biochemical, fluorescence polarization, labeled oligonucleotide (AID 1185); conditions: 15 min, higher = more signal, called active from +8 up or from −8 down
[15] = inhibitors of hydroxyurea-induced Chk1 phosphorylation, primary screen, imaging, HeLa, phospho-Chk1 antibody, percent positive cells (AID 1186); conditions: hydroxyurea-induced phospho-Chk1 immunofluorescence imaging, higher = more signal
[16] = inhibitors of hydroxyurea-induced Chk1 phosphorylation, primary screen, imaging, HeLa, phospho-Chk1 nuclear intensity (AID 1187); conditions: hydroxyurea-induced phospho-Chk1 immunofluorescence imaging, higher = more signal

Chain of Homeobox protein Hox-A13 (Mus musculus) (Q62424 whole entry, looked up): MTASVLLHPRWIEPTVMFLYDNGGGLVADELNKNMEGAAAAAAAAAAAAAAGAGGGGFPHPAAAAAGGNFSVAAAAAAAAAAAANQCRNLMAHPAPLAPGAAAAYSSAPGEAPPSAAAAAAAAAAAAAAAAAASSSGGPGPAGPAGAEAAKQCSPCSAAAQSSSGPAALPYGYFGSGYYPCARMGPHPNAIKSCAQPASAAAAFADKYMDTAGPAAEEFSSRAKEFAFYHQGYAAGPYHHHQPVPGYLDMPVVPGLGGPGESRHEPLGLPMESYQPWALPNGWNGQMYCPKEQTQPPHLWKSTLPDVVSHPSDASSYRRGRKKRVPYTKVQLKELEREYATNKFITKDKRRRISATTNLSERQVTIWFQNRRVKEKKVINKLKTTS
Chain of Dihydroorotate dehydrogenase (quinone), mitochondrial (Plasmodium falciparum (isolate 3D7)) (Q08210 whole entry, looked up): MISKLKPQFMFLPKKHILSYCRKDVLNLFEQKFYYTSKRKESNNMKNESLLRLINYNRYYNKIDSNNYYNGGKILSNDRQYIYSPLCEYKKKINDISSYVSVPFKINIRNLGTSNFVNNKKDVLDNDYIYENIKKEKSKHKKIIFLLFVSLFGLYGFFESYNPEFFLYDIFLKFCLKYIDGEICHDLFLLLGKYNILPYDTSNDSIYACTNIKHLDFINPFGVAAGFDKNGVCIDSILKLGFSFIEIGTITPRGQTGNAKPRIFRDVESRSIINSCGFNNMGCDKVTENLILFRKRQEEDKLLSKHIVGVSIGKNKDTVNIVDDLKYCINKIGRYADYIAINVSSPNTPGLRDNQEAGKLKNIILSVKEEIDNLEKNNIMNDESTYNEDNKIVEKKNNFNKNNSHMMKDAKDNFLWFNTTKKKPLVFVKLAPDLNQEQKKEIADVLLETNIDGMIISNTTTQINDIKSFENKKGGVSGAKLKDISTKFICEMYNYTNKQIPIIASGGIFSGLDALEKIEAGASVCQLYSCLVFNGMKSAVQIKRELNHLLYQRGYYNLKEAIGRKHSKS
Chain of E3 ubiquitin-protein ligase XIAP (Homo sapiens) (P98170 whole entry, looked up): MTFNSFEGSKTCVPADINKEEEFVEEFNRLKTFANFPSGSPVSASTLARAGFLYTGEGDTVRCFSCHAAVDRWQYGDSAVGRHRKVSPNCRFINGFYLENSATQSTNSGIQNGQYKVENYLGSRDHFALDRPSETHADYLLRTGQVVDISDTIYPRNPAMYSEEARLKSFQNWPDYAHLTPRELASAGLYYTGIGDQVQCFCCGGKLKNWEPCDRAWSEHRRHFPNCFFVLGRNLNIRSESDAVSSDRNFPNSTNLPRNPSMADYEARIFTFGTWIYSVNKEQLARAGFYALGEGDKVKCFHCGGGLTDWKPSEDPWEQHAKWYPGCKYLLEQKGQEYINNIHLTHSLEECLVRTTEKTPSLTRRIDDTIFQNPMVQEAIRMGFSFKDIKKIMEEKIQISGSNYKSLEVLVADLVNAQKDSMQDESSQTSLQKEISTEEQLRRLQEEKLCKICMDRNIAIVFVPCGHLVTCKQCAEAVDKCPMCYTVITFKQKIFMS

SMILES	z-score [1]	z-score [2]	z-score [3]	composite z-score [4]	z-score [5]	z-score [6]	z-score [7]	z-score [8]	z-score [9]	composite z-score [10]	composite z-score [11]	composite z-score [12]	z-score [13]	z-score [14]	z-score [15]	z-score [16]
COC(=O)[C@@]1(Cc2ccc(OC)cc2)[C@H]2c3cc(C(=O)N4CCCC4)n(CCSCCO)c3C[C@H]2CN1C(=O)c1ccccc1	0.353	1.6 (inactive)	0.129 (inactive)	-0.0408 (inactive)	0.923 (inactive)	1.47 (inactive)	-1.18 (inactive)	-0.739 (inactive)	-1.3	0.187	0.0308 (inactive)	0.826	-1.44	-5.24 (inactive)	1.35 (inactive)	1.04 (inactive)
CN1C(=O)C2C=CC(C(O)C=Cc3ccc([N+](=O)[O-])cc3)N(Nc3ccccc3)C2C1=O (centres undefined)	-0.891	-4.48 (inactive)	-1.55 (inactive)	-1.01 (inactive)	1.41 (inactive)	-0.709 (inactive)	-0.377 (inactive)	-0.668 (inactive)	-1.45	0.376	0.113 (inactive)	0.612	0.431	-5.37 (inactive)	0.0831 (inactive)	-0.733 (inactive)
CC(C)[Si](C#CCCCC#N)(O[C@H](c1ccccc1)c1cn(Cc2cccc(Cl)c2)nn1)C(C)C	0.36	-0.718 (inactive)	0.109 (inactive)	0.369 (inactive)	1.25 (inactive)	-0.358 (inactive)	-0.0251 (inactive)	-0.203 (inactive)	-0.701	0.149	-0.186 (inactive)	0.605	-1.06	-0.527 (inactive)	-0.628 (inactive)	-0.968 (inactive)
CCCCN1CC=CC23O[C@@H]4/C=C\CCCOC(=O)C4[C@H]2C(=O)N(CCCO)[C@@H]3C1=O (some centres undefined)	0.426	0.129 (inactive)	0.31 (inactive)	0.119 (inactive)	0.55 (inactive)	-1.39 (inactive)	-0.0564 (inactive)	-0.314 (inactive)	0.309	-0.31	1.48 (inactive)	0.737	0.651	-5.29 (inactive)	0.267 (inactive)	0.576 (inactive)
CC(C)CN1C(=O)[C@@]2(c3ccc([N+](=O)[O-])cc3)CC(=O)N(C3CCCCC3)[C@@H]2c2ccc(CO)cc21	-0.321	0.669 (inactive)	-0.248 (inactive)	-13.6 (active)	0.292 (inactive)	0.488 (inactive)	0.0743 (inactive)	0.922 (inactive)	-0.323	0.119	-0.0685 (inactive)	-0.57	-0.643	-0.113 (inactive)	0.0566 (inactive)	0.558 (inactive)
COC(=O)[C@@]1(Cc2ccc(OC)cc2)[C@H]2c3cc(C(=O)N(C)C)n(Cc4ccc(C(F)(F)F)nc4)c3C[C@H]2CN1C(=O)c1ccccc1	0.133	0.794 (inactive)	-0.312 (inactive)	-0.224 (inactive)	-0.0019 (inactive)	0.44 (inactive)	-0.22 (inactive)	-0.18 (inactive)	0.27	0.333	0.233 (inactive)	0.497	0.526	-3.56 (inactive)	0.832 (inactive)	0.858 (inactive)
COc1ccc(CCNC(=O)[C@@]2(c3ccc([N+](=O)[O-])cc3)CC(=O)N(CC34CC5CC(CC(C5)C3)C4)[C@@H]2c2ccc(CO)cc2I)cc1	-1.49	0.0097 (inactive)	-1.81 (inactive)	0.387 (inactive)	1.8 (inactive)	0.437 (inactive)	0.0777 (inactive)	0.223 (inactive)	-1.79	-0.195	0.417 (inactive)	0.723	-1.46	-0.814 (inactive)	-0.155 (inactive)	0.022 (inactive)
NC(=O)NCC#Cc1ccc2c(c1)[C@]1(C(=O)N2)[C@H](C(=O)O)[C@H]2C(=O)O[C@H](c3ccccc3)[C@H](c3ccccc3)N2[C@@H]1c1ccc(O)cc1	0.891	-0.0841 (inactive)	0.587 (inactive)	-1.63 (inactive)	0.393 (inactive)	0.0591 (inactive)	-0.131 (inactive)	-0.0796 (inactive)	0.902	0.0043	0.88 (inactive)	0.275	0.137	-5.06 (inactive)	0.0315 (inactive)	0.118 (inactive)
C=CC[C@]1(C(=O)N2CCOCC2)N=C(c2ccc(OCCCO)cc2)O[C@H]1c1ccccc1N=[N+]=[N-]	0.101	-1.01 (inactive)	-0.454 (inactive)	0.846 (inactive)	-0.167 (inactive)	0.275 (inactive)	1.31 (inactive)	0.844 (inactive)	-0.266	0.179	0.821 (inactive)	0.75	-1.92	-4.01 (inactive)	-0.528 (inactive)	-0.67 (inactive)
O=C1N(CCS(=O)(=O)c2ccccc2)c2ccccc2[C@@H]2OC(c3ccc(OCCCO)cc3)=N[C@]12Cc1ccccc1	0.292	-0.237 (inactive)	-3.11 (inactive)	-1.52 (inactive)	0.755 (inactive)	0.289 (inactive)	1.11 (inactive)	1.03 (inactive)	-1.95	0.0999	0.395 (inactive)	0.639	-2.17	-1.41 (inactive)	-0.522 (inactive)	-0.825 (inactive)
COCC(=C=CC[C@H](O)c1ccccc1OCCO)CCO	-0.504	-0.547 (inactive)	-0.251 (inactive)	-0.799 (inactive)	0.26 (inactive)	0.338 (inactive)	-0.135 (inactive)	-0.113 (inactive)	-0.672	-0.252	2.87 (inactive)	-0.501	-0.549	-2.98 (inactive)	0.387 (inactive)	-0.186 (inactive)
CCCCCN1CC=CC23O[C@@H]4C=CCOC(=O)[C@@H]4[C@H]2C(=O)N(C(C)CO)[C@@H]3C1=O (some centres undefined)	0.0677	-0.738 (inactive)	-0.278 (inactive)	-0.478 (inactive)	0.77 (inactive)	-1.16 (inactive)	-0.232 (inactive)	-0.443 (inactive)	0.003	-0.269	0.379 (inactive)	-0.0756	0.795	-4.96 (inactive)	0.719 (inactive)	0.149 (inactive)
CCOC(=O)C1=CC[C@H]2C(=O)N(c3ccccc3)C(=O)[C@@H]12	0.119	0.206 (inactive)	-0.811 (inactive)	0.494 (inactive)	-0.417 (inactive)	-0.337 (inactive)	-0.809 (inactive)	-1.17 (inactive)	-0.0357	0.154	0.571 (inactive)	0.903	-0.55	-3.98 (inactive)	0.152 (inactive)	-0.177 (inactive)
O=C1NC(=O)C2C1C=CC(C(O)C=Cc1ccc([N+](=O)[O-])cc1)N2Nc1ccc(Cl)cc1Cl (centres undefined)	-1.22	-6.66 (inactive)	-1.19 (inactive)	0.139 (inactive)	0.807 (inactive)	0.379 (inactive)	0.178 (inactive)	-1.04 (inactive)	-0.615	-0.197	2.22 (inactive)	0.692	-0.143	-5.55 (inactive)	0.104 (inactive)	-0.171 (inactive)
CCCC[C@@H]1C[C@H]1[C@@H](NC(=O)c1cccnc1)c1ccc(Cl)cc1	0.562	-6.77 (inactive)	-0.731 (inactive)	0.303 (inactive)	-0.0019 (inactive)	-2.78 (inactive)	0.014 (inactive)	-0.0491 (inactive)	-0.663	-0.0948	-1.19 (inactive)	-1.83	-0.577	1.33 (inactive)	-0.308 (inactive)	-0.437 (inactive)
COc1ccccc1CN1C(=O)c2ccccc2[C@@H](C(=O)NCc2ccccc2)[C@@H]1c1ccc(CO)cc1	-0.678	0.0688 (inactive)	0.122 (inactive)	0.942 (inactive)	-0.0528 (inactive)	-0.0226 (inactive)	-0.236 (inactive)	-0.36 (inactive)	0.427	-0.193	0.737 (inactive)	0.785	-1.45	-1.22 (inactive)	-0.295 (inactive)	-0.0433 (inactive)
CS(=O)(=O)CCOC(=O)C1=CC(CCCO)=CC(c2ccc(CN3CCCC3)cc2)N(Cc2cccc(OC(F)(F)F)c2)C=C1C(=O)OCCS(C)(=O)=O (centres undefined)	-0.207	-3.9 (inactive)	-0.527 (inactive)	-1.03 (inactive)	1.24 (inactive)	1.01 (inactive)	0.669 (inactive)	0.399 (inactive)	0.0703	-0.24	0.211 (inactive)	0.584	-2.79	-1.82 (inactive)	0.157 (inactive)	1.28 (inactive)
COc1ccc([Si](C)(C)[C@@H]2[C@@H](CCn3cc([C@H](O)c4ccccc4)nn3)O[C@]3(C(=O)N(Cc4cccc(N5CCC5=O)c4)c4ccccc43)[C@H]2C)cc1	0.736	-0.0294 (inactive)	-0.939 (inactive)	0.219 (inactive)	2.05 (inactive)	1.01 (inactive)	0.603 (inactive)	0.127 (inactive)	0.123	0.0345	0.863 (inactive)	0.46	-2.48	-2.8 (inactive)	-0.529 (inactive)	-0.414 (inactive)
N#Cc1ccc(C(O)C2C=CC3C(=O)N(c4ccccc4)C(=O)C3N2Nc2ccccc2F)cc1 (centres undefined)	1.46	-2.13 (inactive)	0.55 (inactive)	0.775 (inactive)	0.0083 (inactive)	-0.402 (inactive)	-0.227 (inactive)	0.692 (inactive)	0.148	0.205	0.339 (inactive)	0.749	-0.85	-3.57 (inactive)	-0.395 (inactive)	-0.0743 (inactive)

From PubChem BioAssay
